Screening results deposited in PubChem BioAssay by Broad Institute.
rRNA inh HTS: inhibits bacterial ribosomal RNA function over humanized ribosomes. E. coli WT GFP vs humanized-ribosome RFP mutants, fluorescence, 24 h; stronger effect = lower value; DMSO median 0, no signal -100. GFP signal change (wild-type ribosome), % (no concentration beside the values). hit rate 1.6% among 350,000. AID 720706;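 active = significant combined selectivity score with lowered wild-type GFP, culture density cut under 30%, mutant RFP and density less affected; inactive = any of these conditions unmet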
CaV13 ICDI inh: Disruptors of the CACNA1D IQ motif to Ca2+-dependent inactivation inhibitor domain association, primary screening, Förster resonance energy transfer in intact living …. HEK cells, CFP/YFP FRET ICDI-IQ, plate reader, 10 min; percent FRET-ratio fall versus neutral wells. inhibition, % at 12.3 µM. hit rate 0.098% among 340,000. AID 743397;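 active = mean replicate inhibition of at least 30% and at least 1% of replicates passing that level; inconclusive = only one of the two criteria is met; inactive = neither criterion is met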
PGC1a acetyl inh: modulators of PGC1a acetylation; hit rate 0.17% among 350,000; U2OS PGC1a acetylation, AlphaScreen anti-acetyl-lysine; with virally co-expressed GCN5 acetyltransferase; AID 651687; inhibition, % at 15.6 µM;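 active = every replicate shows inhibition of at least 40%; inconclusive = mean inhibition at least 40% but some replicate below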
ERAP1 inh: ERAP1 (human) enzyme inhibition | hit rate 0.15% among 340,000 | recombinant ERAP1, Leu-AMC fluorescence, 60 min | inhibition, % at 10.7 µM | Q9NZ08 | AID 652197;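 active = mean replicate inhibition of at least 30%, or all replicates individually reaching that 30% level; inactive = mean below 30% and not every replicate reaching it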
Target sequence (Q9NZ08 whole entry, looked up): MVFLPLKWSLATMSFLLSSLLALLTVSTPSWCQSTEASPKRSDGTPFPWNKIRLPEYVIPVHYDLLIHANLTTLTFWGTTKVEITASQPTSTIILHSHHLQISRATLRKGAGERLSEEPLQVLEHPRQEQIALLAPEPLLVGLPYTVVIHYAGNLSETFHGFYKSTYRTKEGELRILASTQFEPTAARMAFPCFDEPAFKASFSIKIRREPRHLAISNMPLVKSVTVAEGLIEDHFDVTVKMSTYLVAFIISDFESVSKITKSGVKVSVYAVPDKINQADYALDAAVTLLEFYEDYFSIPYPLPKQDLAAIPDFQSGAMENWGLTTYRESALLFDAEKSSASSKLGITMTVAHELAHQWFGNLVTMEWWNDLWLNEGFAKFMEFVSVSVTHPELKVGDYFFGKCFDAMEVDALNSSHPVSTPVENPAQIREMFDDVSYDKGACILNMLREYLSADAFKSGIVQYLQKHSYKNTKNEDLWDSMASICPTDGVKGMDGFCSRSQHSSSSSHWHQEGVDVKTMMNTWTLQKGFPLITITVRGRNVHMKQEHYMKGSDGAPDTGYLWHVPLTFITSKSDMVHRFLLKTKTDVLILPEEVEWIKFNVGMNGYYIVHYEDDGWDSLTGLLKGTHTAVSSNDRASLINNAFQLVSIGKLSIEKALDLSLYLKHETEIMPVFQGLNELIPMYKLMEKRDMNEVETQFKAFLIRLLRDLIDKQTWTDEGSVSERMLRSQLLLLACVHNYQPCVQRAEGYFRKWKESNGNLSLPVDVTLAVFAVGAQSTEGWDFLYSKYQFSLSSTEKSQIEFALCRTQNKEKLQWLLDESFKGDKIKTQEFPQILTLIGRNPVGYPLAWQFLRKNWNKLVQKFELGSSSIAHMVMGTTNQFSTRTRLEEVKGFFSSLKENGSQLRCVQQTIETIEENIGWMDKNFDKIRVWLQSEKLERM
DENV2 CPE: protects cells from dengue virus 2 cytopathic effect; DENV2-infected cells, cytopathic effect rescue, plate reader; CPE inhibition, % at 9.99 µM; hit rate 1.7% among 350,000; AID 651640; in the data active = CPE inhibition above about 20%, passing the limit was not always enough; inconclusive = no clear call, values can overlap the other calls; tested in BHK-21 cells
INS-1E GSIS act: GLuc luminescence reporter in INS-1E cells, primary screen for activators of glucose-dependent secretion of insulin | hit rate 0.61% among 370,000 | INS-1E GLuc reporter insulin secretion, 2-3 h | activation, % at 16.6 µM;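 active = lowest replicate activation of at least 40%, so every replicate reaches that level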
Each line names hits and unclear results; the compound was inactive in the other large screens. Rows were chosen to be rich in hits. Some 3.2% of all compounds tested hit in one or more screens of this group.

CCCn1c(/C=C/c2ccccc2)nc2ccccc21	none (no result: rRNA inh HTS, ERAP1 inh, DENV2 CPE)
COc1ccc(C(=O)Nc2ccc3ncccc3c2)cc1	none (no result: PGC1a acetyl inh)
COc1ccc(CN(C)C[C@@H]2Oc3ccc(NS(C)(=O)=O)cc3C(=O)N([C@H](C)CO)C[C@H]2C)cc1	DENV2 CPE 25 (no result: CaV13 ICDI inh)
Cc1noc(C)c1S(=O)(=O)Nc1ccc2c(c1)C(=O)N([C@H](C)CO)C[C@@H](C)[C@H](CN(C)Cc1ccc3c(c1)OCO3)OCCCC[C@H](C)O2	none (no result: CaV13 ICDI inh)
O=S(=O)(c1ccccc1)N1C[C@@H]2[C@H](c3ccccc31)[C@H](CO)N2Cc1ccccc1	rRNA inh HTS -25 (no result: CaV13 ICDI inh)
C[C@H](CO)N1C[C@H](C)[C@@H](CN(C)S(=O)(=O)c2ccc(Cl)cc2)Oc2ccc(NC(=O)Nc3cccc4ccccc34)cc2CC1=O	DENV2 CPE 42.2 (no result: CaV13 ICDI inh)
C[C@@H]1CN([C@@H](C)CO)C(=O)c2cccc(NC(=O)Nc3ccccc3)c2O[C@@H]1CN(C)C(=O)Nc1ccc(C(F)(F)F)cc1	DENV2 CPE 38.0 (no result: CaV13 ICDI inh)
C(=C\c1sc(Nc2ccccc2)n[n+]1-c1ccccc1)/c1ccccc1	DENV2 CPE 52.2 (no result: ERAP1 inh)
Cc1ccc(S(=O)(=O)Nc2ccc3c(c2)C(=O)N([C@H](C)CO)C[C@H](C)[C@H](CN(C)C(=O)Nc2ccc(F)cc2)O3)cc1	none (no result: CaV13 ICDI inh)
Cc1sc2ncnc(N3CCCC(C)C3)c2c1C (stereo not given)	rRNA inh HTS -28.0
C[C@@H]1CC=CC[C@H](c2cccc(Cl)c2)NC(=O)[C@H](C)N(C)C(=O)c2ccccc2O1 (mixture of isomers)	none (no result: CaV13 ICDI inh, PGC1a acetyl inh, ERAP1 inh, DENV2 CPE)
CC(C)c1nnc(NC(=O)C2CCN(C(=O)Nc3ccc(Cl)cc3)CC2)s1	rRNA inh HTS -23
Cc1nc2ccccc2c(=O)n1-c1cccc(NC(=O)c2cccs2)c1	none (no result: PGC1a acetyl inh)
Cc1noc(C)c1NC(=O)Nc1ccc2c(c1)C(=O)N([C@H](C)CO)C[C@@H](C)[C@H](CN(C)S(=O)(=O)c1ccccc1)O2	none (no result: CaV13 ICDI inh, ERAP1 inh, DENV2 CPE)
CCCNC(=O)C[C@@H]1CC[C@H]2[C@@H](COc3ccc(NC(=O)c4cccc(OC)c4)cc3C(=O)N2C)O1	DENV2 CPE 46.0 (no result: CaV13 ICDI inh)
OC[C@@H]1[C@@H](c2ccccc2)C2(CN(Cc3nccs3)C2)N1Cc1ccccc1	DENV2 CPE 20.0 (no result: CaV13 ICDI inh)
C/C=C1\COC(C(=O)NCc2ccccc2)(C(F)(F)F)C=C1C=C(C)C (stereo not given)	INS-1E GSIS act 112 (no result: PGC1a acetyl inh)
O=C(COC(=O)c1ccc(O)cc1O)N=c1sccn1Cc1ccccc1Cl	none
O=C(Nc1cc(F)ccc1F)N1CC(=O)N2[C@H](CO)[C@H](c3ccc(-c4cccnc4)cc3)[C@@H]2C1	DENV2 CPE 29.5 (no result: CaV13 ICDI inh)
CC(C)Oc1ccc(S(=O)(=O)N2CCOCC2)cc1NC(=O)Cc1ccsc1	DENV2 CPE 42.4
CC(=O)N1[C@@H]2c3ccc(-c4cccnc4)c(=O)n3C[C@@H]2[C@@H](CO)[C@@H]1C(=O)N1CCc2ccccc2C1	none (no result: CaV13 ICDI inh)
O=C(NC1CCCCC1)[C@@H]1[C@@H](CO)[C@@H]2Cn3c(cccc3=O)[C@H]1N2Cc1cccnc1	DENV2 CPE 136 (no result: CaV13 ICDI inh, PGC1a acetyl inh)
C[C@H]1CN([C@@H](C)CO)C(=O)c2cc(C#Cc3ccncc3)cnc2O[C@H]1CN(C)C(=O)CN(C)C	none (no result: CaV13 ICDI inh)
OC[C@@H]1[C@H](c2ccccc2)C2(CN(Cc3cccnc3)C2)N1Cc1ccncc1	DENV2 CPE 20.3 (no result: CaV13 ICDI inh)
N=c1c(C(=O)NCCN2CCOCC2)cc2c(=O)n3ccccc3nc2n1CCc1ccccc1	ERAP1 inh 51
C[C@@H]1CCCCO[C@H](CN(C)Cc2ccc3c(c2)OCO3)[C@H](C)CN([C@@H](C)CO)C(=O)c2cc(NC(=O)NC3CCCCC3)ccc2O1	none (no result: CaV13 ICDI inh)
C=CCNc1ccc2c(c1)OC[C@@H](CC(C)C)NS2(=O)=O	none (no result: PGC1a acetyl inh)
C#CCOCCOCCOCCNc1nc(N2CCN(C(=O)[C@H](CCC(=O)O)n3cc([C@@H](N)CO)nn3)CC2)nc(N2CCN(C(=O)[C@H](CCC(=O)O)n3cc([C@@H](N)CCSC)nn3)CC2)n1	none
COc1ccc(CCN2CC(=O)NC(=O)C2)cc1OC	INS-1E GSIS act 54.5 (no result: PGC1a acetyl inh)
Cc1ccc(S(=O)(=O)N(C)C[C@H]2Oc3c(NS(=O)(=O)c4cccs4)cccc3C(=O)N([C@H](C)CO)C[C@H]2C)cc1	none (no result: CaV13 ICDI inh)
CC(=O)c1nn(-c2ccc(Br)cc2)cc1C(=O)c1ccccc1	INS-1E GSIS act 54.2 (no result: rRNA inh HTS, PGC1a acetyl inh, ERAP1 inh, DENV2 CPE)
CSc1nc(N(C)C)nc(N2CC(=O)N(CCNS(=O)(=O)c3ccc(C)cc3)C2=N)n1	INS-1E GSIS act 40.2 (no result: PGC1a acetyl inh)
CCCn1nc(NC(=O)c2cccs2)c2cc3cc(OC)ccc3nc21	none (no result: rRNA inh HTS, CaV13 ICDI inh, ERAP1 inh, DENV2 CPE, INS-1E GSIS act)
CCOC(=O)C1=CCC(c2ccc(CC)cc2)N(S(=O)(=O)c2ccc(C)cc2)C1 (stereo not given)	none
COc1ccc(NC(=O)Nc2ccc3c(c2)C(=O)N([C@@H](C)CO)C[C@H](C)[C@H](CN(C)CC2CCCCC2)OCCCC[C@H](C)O3)cc1	none (no result: CaV13 ICDI inh)
COc1cccc(/C=C2\SC(=S)N(C(C(=O)O)c3ccccc3)C2=O)c1OC (stereo not given)	rRNA inh HTS -34.3
CCC(=O)N1C[C@@H](C)[C@H](OC)CN(C)C(=O)c2cc(NC(=O)C3CC3)ccc2OC[C@@H]1C	none (no result: CaV13 ICDI inh)
O=C(C[C@H]1C[C@@H]2c3cc(NC(=O)CC4CC4)ccc3O[C@@H]2[C@@H](CO)O1)NCc1cccnc1	none (no result: CaV13 ICDI inh)
O=C(O)CC/C(=C\c1ccc(N2CCOCC2)c([N+](=O)[O-])c1)c1nc2ccccc2s1	none
COCCNC(=O)c1c(N)[nH]c(C(=O)c2ccc(Br)cc2)c1-c1ccc(Br)cc1	DENV2 CPE 33.7 (no result: rRNA inh HTS, PGC1a acetyl inh)
CC(=O)Oc1ccc(Cn2c(C)c(C(=O)NCc3ccc4c(c3)OCCO4)sc2=O)cc1	none (no result: PGC1a acetyl inh, ERAP1 inh, DENV2 CPE)
O=C(NN1C(=O)NC2(CCCCC2)C1=O)c1cc(F)cc(F)c1	DENV2 CPE 32.1
Cn1nc(C(F)(F)F)c2cc(C(=O)Nc3ccc(C(F)(F)F)cc3)sc21	rRNA inh HTS -39
CCOC(=O)N1CCC(NC(=O)CCCN2C(=O)CSc3ncccc32)CC1	none (no result: rRNA inh HTS, CaV13 ICDI inh, ERAP1 inh, DENV2 CPE, INS-1E GSIS act)
CN(CCc1ccccn1)C(=O)CCC1CCCN(C(=O)c2cccc(N(C)C)c2)C1 (stereo not given)	DENV2 CPE 34.6
CCOC(=O)C1=CC[C@H]2c3c(c4ccc(OC)cc4n3C)C(=O)C1N2S(=O)(=O)c1ccc(C)cc1	DENV2 CPE 31
O=C(Nc1ccccc1F)N1CCCCN2[C@H](CO)[C@H](c3ccc(C#Cc4cccnc4)cc3)[C@H]2C1	none (no result: CaV13 ICDI inh)
CCCOc1ccc(C(=O)Nc2ccc(S(=O)(=O)N3CCN(C)CC3)cc2)cc1	none
O=C(C[C@H]1CC[C@@H]2[C@H](COC[C@H](O)CN2S(=O)(=O)c2ccccc2Cl)O1)NCc1ccccc1Cl	none (no result: CaV13 ICDI inh)
